Screening results: PubChem, Buhrlage Lab, Dana-Farber Cancer Institute and Novartis Institutes for BioMedical Research (Cambridge, Mass)
In the library only some 13% were active in any assay of this set; here they are far more common.
USP8 inh = blocks human USP8 ubiquitin-rhodamine cleavage | P40818 | purified USP8, Ub-rhodamine cleavage fluorescence, 30 min | inhibition, % at 20 µM | 47,000 compounds, 4.2% hits | AID 1645853
USP17 block = human USP17-like deubiquitinase inhibition. AID 1645855. 47,000 compounds, 6.5% hits. A8MUK1. inhibition, % at 50 µM. purified USP17, Ub-rhodamine cleavage fluorescence, 3 h
USP10 inh = blocks human USP10 ubiquitin-rhodamine cleavage. Q14694. purified USP10, Ub-rhodamine fluorescence, 60 min. inhibition, % at 20 µM. 47,000 compounds, 1.1% hits. AID 1645856
USP30 inh = human USP30 deubiquitinase inhibition; 47,000 compounds, 5.3% hits; purified USP30, Ub-rhodamine cleavage fluorescence; inhibition, % at 25 µM; Q70CQ3
USP28 block = human USP28 deubiquitinase inhibition. Q96RU2. purified USP28, Ub-rhodamine cleavage fluorescence, 30 min. inhibition, % at 25 µM. 47,000 compounds, 3% hits. AID 1645857
Target sequence (Q96RU2 whole entry, looked up): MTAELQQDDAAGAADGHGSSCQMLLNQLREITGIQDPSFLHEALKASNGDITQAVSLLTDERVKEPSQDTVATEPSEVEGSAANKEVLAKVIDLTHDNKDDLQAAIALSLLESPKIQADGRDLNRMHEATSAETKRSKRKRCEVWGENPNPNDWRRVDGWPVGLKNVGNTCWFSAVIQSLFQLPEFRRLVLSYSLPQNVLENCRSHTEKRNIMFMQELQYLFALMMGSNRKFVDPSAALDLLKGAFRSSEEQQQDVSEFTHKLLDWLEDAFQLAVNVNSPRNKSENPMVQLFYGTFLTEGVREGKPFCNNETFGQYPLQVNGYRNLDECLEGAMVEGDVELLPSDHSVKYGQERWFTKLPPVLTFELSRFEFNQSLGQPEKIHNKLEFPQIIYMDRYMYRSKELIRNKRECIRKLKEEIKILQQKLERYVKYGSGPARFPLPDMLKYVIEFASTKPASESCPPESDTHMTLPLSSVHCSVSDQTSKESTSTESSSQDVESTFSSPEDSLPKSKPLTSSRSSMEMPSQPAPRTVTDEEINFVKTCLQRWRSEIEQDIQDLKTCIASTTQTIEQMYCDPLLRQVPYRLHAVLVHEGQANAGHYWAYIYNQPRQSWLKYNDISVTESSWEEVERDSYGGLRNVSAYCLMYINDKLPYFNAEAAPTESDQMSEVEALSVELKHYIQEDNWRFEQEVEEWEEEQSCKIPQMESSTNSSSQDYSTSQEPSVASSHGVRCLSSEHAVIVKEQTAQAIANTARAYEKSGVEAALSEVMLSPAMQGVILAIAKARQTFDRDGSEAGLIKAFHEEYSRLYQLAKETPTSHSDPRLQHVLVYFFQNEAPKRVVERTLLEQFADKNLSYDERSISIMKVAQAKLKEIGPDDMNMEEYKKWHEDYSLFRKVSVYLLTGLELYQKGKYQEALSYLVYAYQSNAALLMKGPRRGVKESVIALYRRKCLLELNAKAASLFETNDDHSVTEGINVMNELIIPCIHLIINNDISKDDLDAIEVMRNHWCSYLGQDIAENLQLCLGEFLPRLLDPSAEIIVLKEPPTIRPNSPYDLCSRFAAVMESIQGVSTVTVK
Active calls of the source: *; i = inactive; nt = no result shown. No stated cut-off is given here; in the data, active means inhibition above about 30%; inactive means the rest.

SMILES | USP8 inh | USP17 block | USP10 inh | USP30 inh | USP28 block
Cc1cc2c(cn1)C(=O)c1c(O)cc(O)cc1C2=O | -227.6 | 11.3 | 0.0 | -215.5 | 33.5*
Cn1nccc1C(=O)N1CCC(C2Nc3ccccc3S(=O)(=O)N2)CC1 (stereo unspecified) | 0.0 | -15.4 | 0.0 | -27.5 | -17.3
O=C(c1ccccc1)N(Cc1ccncc1)c1nc2ccc(Cl)cc2s1 | 23.6 | 11.1 | 3.7 | 4.2 | 14.3
N#C/C(=C\c1ccc(OCc2cccc(C(=O)O)c2)cc1)c1ccc(F)cc1 | 59.2* | 69.4* | 77.1* | 0.1 | 28.8
O=C(Nc1nnc2n1CCCS2)c1ccc(Cl)cc1 | -163.1 | -30.1 | -0.7 | 2.5 | 15.8
Cc1noc(C)c1S(=O)(=O)N1CCCC1c1ccnc(Nc2ccccn2)n1 (stereo unspecified) | -12.3 | -49.3 | 0.0 | -7.0 | -4.0
CC(C)(C)NC(=O)N1CCCN(C2CCN(Cc3ccccc3)C2=O)CC1 (stereo unspecified) | 1.9 | 6.7 | -3.2 | 5.9 | 9.6
O=C(Nc1ccc(N2CCOCC2)c(S(=O)(=O)Nc2ccccc2Cl)c1)C1CCCC1 | 4.7 | 7.8 | 11.5 | 12.2 | 14.6
O=C(N[C@@H]1C[C@H]2Oc3ccccc3N[C@H]2[C@@H]1O)c1cccc(F)c1 | 0.6 | 1.6 | 2.5 | 14.8 | 0.7
COc1ccc(NC(=O)c2[nH]nc3c2CCc2ccccc2-3)c(OC)c1 | 1.7 | 14.8 | -1.4 | -52.6 | 11.4
COc1ccc(-c2cc(C(=O)NCCc3ccc(S(N)(=O)=O)cc3)c3ccccc3n2)cc1 | 52.7* | -4.6 | 28.9 | -49.8 | 20.2
CCC(=O)Nc1c(C)noc1/C=C\c1ccc(S(=O)(=O)Nc2ccc(F)cc2F)cc1 | 6.1 | 22.1 | 2.5 | 45.6* | 2.7
CN(C)c1ccc(C2C3=C(CC(C)(C)CC3=O)Nc3ccccc3N2C(=O)Cc2ccc(Cl)cc2)cc1 (stereo unspecified) | 30.5* | 17.5 | -4.1 | -67.6 | -12.5
COCCCn1c(C(=O)Nc2ccccc2OC)cc2c(=O)n3ccccc3nc21 | -4.0 | 77.1* | 4.3 | 35.1* | 7.0
CN1CCN(c2ccc3nnc(CCC(=O)NC4CCCCC4)n3n2)CC1 | 17.5 | 12.1 | -1.0 | 12.3 | 16.4
COc1ccc(-c2nc3cnccn3c2Nc2ccccc2C)cc1OC | -19.3 | -15.5 | -2.6 | -27.9 | -8.8
CCc1ccccc1NC(=O)N1CCC2(CC1)Nc1ccccc1-n1cccc12 | 16.9 | 45.4* | 3.9 | 2.9 | 11.0
COc1ccc(-c2nnn(CC(=O)N(c3ccc4c(c3)OCCO4)C(C(=O)NCC3CCCO3)c3ccc(F)cc3)n2)cc1OC (stereo unspecified) | 14.6 | -0.3 | 12.3 | -2.9 | -7.9
COc1ccc(NC(=O)CSc2ccc(F)cc2)cc1 | 18.0 | 28.1 | 0.0 | 33.6* | 29.2
O=C(O)CCc1ccc(S(=O)(=O)Nc2ccccc2Oc2ccccc2)cc1 | 12.6 | 12.1 | 4.8 | -51.0 | 4.5
COc1c2c(cc3c1C(c1nnnn1-c1ccc(C)cc1)N(C)CC3)OCO2 (stereo unspecified) | -4.8 | -0.7 | 0.2 | -0.7 | 0.7
COc1ccccc1-c1nc(-c2cn(-c3ccc(F)cc3)nn2)no1 | 89.3* | 30.9* | 33.3* | 40.7* | 12.9
CCn1cc(-c2nc(-c3ccccc3)no2)c(=O)c2cc(F)ccc21 | 0.4 | 67.3* | 8.3 | 11.2 | -1.5
Cc1cccc(N2C(=O)/C(=C\c3cc(C#N)n(C)c3C)c3ccccc3C2=O)c1 | 56.2* | 19.5 | 34.6* | -57.1 | 5.9
CCOC(=O)N1CCN(C(=O)c2ccc(NCc3ccc(F)cc3)c(S(=O)(=O)Nc3cccc(C(F)(F)F)c3)c2)CC1 | 16.9 | 13.4 | 56.5* | 24.2 | 26.3
SMILES | USP8 inh | USP17 block | USP10 inh | USP30 inh | USP28 block
CC(C)N(C(=O)c1cc2cccnc2n(Cc2ccc(F)cc2)c1=O)C(C)C | 29.1 | 13.6 | 2.6 | 21.1 | 14.7
Cc1cccc2cc3c(nc12)N(C(=O)C1CC1)CC3 | -1.2 | 34.9* | -4.9 | -51.1 | 2.6
O=C(c1cc(CC2(NC3CCCCC3)COC2)no1)N1CCCCC1 | 4.2 | -22.6 | -5.2 | -44.7 | -1.6
CNC(=O)N1CCCN(C2CCN(Cc3ccccc3)C2=O)CC1 (stereo unspecified) | -0.6 | -3.5 | -0.6 | 30.3* | 6.3
O=C(Nc1nnc(-c2cc(Cl)ccc2Cl)o1)C1CC1 | 2.9 | -18.0 | 2.9 | 17.4 | 14.6
COc1ccc([C@@H]2CN(S(=O)(=O)c3ccc(OC)cc3)C[C@H]2c2ccn[nH]2)cc1 | -45.6 | 0.0 | 1.0 | -0.9 | -0.7
FC(F)(F)c1cc(C(F)(F)F)c2sc(Nc3ccccc3)nc2n1 | 92.3* | 4.5 | 3.8 | 12.1 | 20.0
Cn1c(O)c(C2=Nc3ccccc3SC(c3cccc(O)c3)C2)c(=O)[nH]c1=O (stereo unspecified) | 10.6 | 39.2* | 23.6 | -26.9 | 14.5
COc1ccccc1C(=O)NCc1csc(-c2ccccc2)n1 | 0.3 | -0.8 | 2.2 | 17.3 | 9.3
CC(=O)N1CCc2cc(S(=O)(=O)NC(Cc3ccccc3)C(=O)NCc3ccc4c(c3)OCO4)ccc21 (stereo unspecified) | 12.7 | 55.5* | 10.9 | 53.9* | 52.2*
Cc1nn(-c2ccccc2)c(C)c1C(=O)OCC(=O)Nc1cccc(Br)c1 | 3.5 | -15.4 | 7.4 | -6.4 | 81.0*
COc1cccc(CNCC(O)(c2ccccc2)c2ccc(Cl)cc2)c1 (stereo unspecified) | 12.8 | 7.6 | 6.0 | 24.0 | 14.6
CCn1c(=O)c2ccccc2n(Cc2nc(-c3ccc(F)cc3)no2)c1=O | 0.0 | -9.1 | -2.9 | -2.2 | 2.5
CC(C)C(=O)O[C@H]1[C@H](C)C(=O)O[C@@H](C)[C@@H](NC(=O)c2cccc(NC=O)c2O)C(=O)O[C@@H]1C | -31.4 | 45.4* | -2.4 | 35.2* | 17.8
COc1ccc(C(C)NC(=O)c2cnc(-c3ccccc3)nc2-c2ccncc2)cc1 (stereo unspecified) | 5.3 | 40.2* | -8.5 | i | -125.7
COc1ccc(NC(=O)Cn2c(=O)n(-c3ccc(CC(=O)NCCc4ccccc4)cc3)c(=O)c3ccccc32)cc1 | 28.5 | 15.6 | 8.4 | 18.8 | 11.5
CNC(=O)N1CCc2nc(C(=O)N3CCCC3)sc2CC1 | -28.4 | -5.2 | -0.6 | -4.3 | -1.9
COc1ccc(CCNC(=O)c2ccc3c(=O)n(-c4ccccc4OC)cnc3c2)cc1 | -10.4 | -27.1 | 2.5 | -16.3 | 26.2
O=c1[nH]c2c(cc1CNCCc1ccccc1)c(-c1ccc(F)cc1)nn2-c1ccccc1 | 65.8* | nt | 0.7 | -26.1 | -14.7
Cc1ccccc1-c1noc(-c2ccccc2OCC(=O)NC(C)C)n1 | 12.7 | 61.8* | 6.5 | 49.3* | 14.3
Cc1cc(Nc2ccccn2)nc(C2CCCN(C(=O)C3CCCC3)C2)n1 (stereo unspecified) | -0.5 | -1.5 | 0.9 | 0.1 | -10.7
CCOC(=O)c1ccc(NC(=O)CC2N=C(N3CCN(c4ccccc4)CC3)NC2=O)cc1 (stereo unspecified) | 20.8 | 6.6 | 2.3 | -13.7 | -9.0
